Assay outcomes from PubChem.
GCN5L2 inh: qHTS Assay for Inhibitors of GCN5L2; AID 504327, 2011; GCN5L2 HAT assay, ThioGlo1 CoA-SH fluorescence; Potency, µM (titrated, usually from 58.9 µM), actives largely listed as inhibitors; hit rate 0.21% among 390,000; Histone acetyltransferase KAT2A (Homo sapiens), Q92830
Target sequence (Q92830 whole entry, looked up): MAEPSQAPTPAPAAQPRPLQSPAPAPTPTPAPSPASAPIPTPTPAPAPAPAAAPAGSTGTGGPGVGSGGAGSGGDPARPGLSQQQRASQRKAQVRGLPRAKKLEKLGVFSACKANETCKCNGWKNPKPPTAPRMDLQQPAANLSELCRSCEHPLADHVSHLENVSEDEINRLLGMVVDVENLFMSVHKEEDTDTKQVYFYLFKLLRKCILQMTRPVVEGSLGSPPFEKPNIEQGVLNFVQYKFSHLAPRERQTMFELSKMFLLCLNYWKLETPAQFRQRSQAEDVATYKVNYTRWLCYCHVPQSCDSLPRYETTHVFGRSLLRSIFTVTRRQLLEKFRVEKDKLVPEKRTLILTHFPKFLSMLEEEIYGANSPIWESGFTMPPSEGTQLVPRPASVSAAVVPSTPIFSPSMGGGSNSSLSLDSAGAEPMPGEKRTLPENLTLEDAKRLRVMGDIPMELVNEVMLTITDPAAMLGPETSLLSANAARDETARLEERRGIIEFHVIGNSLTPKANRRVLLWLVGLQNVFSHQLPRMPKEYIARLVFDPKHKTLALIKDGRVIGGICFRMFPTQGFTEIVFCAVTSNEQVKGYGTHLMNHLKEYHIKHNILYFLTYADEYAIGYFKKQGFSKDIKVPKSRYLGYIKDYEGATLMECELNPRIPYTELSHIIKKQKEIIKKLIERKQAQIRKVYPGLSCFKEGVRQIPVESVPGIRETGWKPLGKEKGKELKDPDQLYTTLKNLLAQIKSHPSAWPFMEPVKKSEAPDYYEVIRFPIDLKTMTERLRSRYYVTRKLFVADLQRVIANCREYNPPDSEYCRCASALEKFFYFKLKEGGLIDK
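Free CoA generated was detected with ThioGlo1 (50uM) fluorescence at Ex340nm/Em540nm, read immediately and after 20 min at room temperature. Enzyme, 20 nM in HEPES pH 7.5 buffer, saw compounds 15 min before adding 75uM H3(1-25) peptide and 70uM acetyl-CoA.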
VDR inh: Inhibitors of the vitamin D receptor (VDR): qHTS | Vitamin D3 receptor (Homo sapiens), P11473 | VDR-SRC2-3 peptide fluorescence polarization, 2 h | Potency, µM, usual class: inhibitors | hit rate 0.93% among 400,000 | AID 504847, 2011
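Reagent solutions, kept cold and dark, are dispensed first; compounds are then pinned in at 23 nl, plates briefly spun, and incubated 2 h at ambient temperature. Inhibition of VDR–SRC2-3 peptide binding is read by fluorescence polarization.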
GoLoco inh red: qHTS Assay for Inhibitors of RGS12 GoLoco Motif Activity (Red Fluorophore) | AID 880, 2007 | Potency, µM (titrated, usually from 61.6 µM), hits mostly inhibitors | hit rate 0.44% among 230,000 | Gai1:RGS12 GoLoco peptide FP, rhodamine, 10 min; active = well fitted inhibition curve with a large enough effect, not every such curve was filed as active; inactive = no such curve, though single readings can be large or run the other way; also: nearly all actives have a fitted effect of over 30% in size
TRb-SRC2 inh: qHTS for Inhibitors of the Interaction of Thyroid Hormone Receptor and Steroid Receptor Coregulator 2; Thyroid hormone receptor beta (Homo sapiens), P10828; TRbeta-SRC2 peptide binding, fluorescence polarization; receptor liganded with 1 µM T3; Potency, µM (top dose mostly 106 µM), most hits filed as inhibitors; hit rate 0.065% among 280,000; AID 1469, 2008; also: nearly all actives have a fitted effect of over 50% in size
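A fluorescence polarization screen tested compounds at multiple concentrations against complex formation between 0.6 uM TRb ligand-binding domain and 20 nM Texas Red SRC2 peptide, with 1 uM T3 present; readout after 5 hr.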
TR SRC2 fluor cs: Total Fluorescence Counterscreen for Inhibitors of the Interaction of Thyroid Hormone Receptor and Steroid Receptor Coregulator 2; TRb/SRC2 Texas Red total fluorescence interference; Potency, µM (titrated, usually from 106 µM); hit rate 0.29% among 280,000; active = well fitted curve in either direction with a large enough effect; inconclusive = small, poorly fitted or top-dose-only effect
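Human TRb ligand-binding domain at 0.6 uM with 20 nM Texas Red SRC2 peptide in Tris buffer containing 1 uM T3 and 5% DMSO, incubated with compound 5 h at ambient temperature. Total fluorescence (555/632 nm) calculated as parallel + 2 × perpendicular.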
VDR inh confirm: qHTS for Inhibitors of the vitamin D receptor (VDR): Hit Validation in Primary Screen; shares compounds with VDR inh; VDR-coactivator inhibition assay, qHTS confirmation; Potency, µM, hits mostly inhibitors; hit rate 89% among 840; AID 602199, 2012
VDR FP fluor: qHTS for Inhibitors of the vitamin D receptor (VDR): Hit Validation using a Fluorescein Assay; shares compounds with VDR inh; VDR-coactivator binding, fluorescein fluorescence polarization; Potency, µM (top dose mostly 57.1 µM), hits mostly inhibitors; hit rate 48% among 840; AID 602200, 2012
VDR bla: qHTS for Inhibitors of the vitamin D receptor (VDR): Hit Validation using a Beta-Lactamase Assay; VDR beta-lactamase reporter cells, FRET ratio; cells co-treated with VDR agonist LG190178; Potency, µM (series often up to 46.1 µM), hits mostly inhibitors; hit rate 23% among 840; AID 602202, 2012; shares compounds with VDR inh
VDR cytotox: qHTS for Inhibitors of the vitamin D receptor (VDR): Hit Validation using a Cytotoxicity Assay | shares compounds with VDR inh | cytotoxicity counter-screen, cell viability, qHTS | Potency, µM (titrated, usually from 48.3 µM), most hits filed as cytotoxic | hit rate 18% among 840 | AID 602204, 2012; also: nearly all actives have a fitted effect of over 75% in size
A number is an active result; n = inactive; u = inconclusive; x = not tested or not shown; [ ] = dose if it differs, or a comment. Sampled rows, rich in hits. Any-hit rate of the full collection: about 1.2%. Unless noted, calls follow the shape of the dose curve; as a rule, active = well fitted curve in the direction sought with a large enough effect; inconclusive = small, poorly fitted or top-dose-only effect, or another doubt; inactive = no such curve, though single readings can be large; an effect the other way counts as inactive or inconclusive.

SMILES	GCN5L2 inh	VDR inh	GoLoco inh red	TRb-SRC2 inh	TR SRC2 fluor cs	VDR inh confirm	VDR FP fluor	VDR bla	VDR cytotox
CC1(C)CC(=O)C2=C(C1)OC1=C(C(=O)CC(C)(C)C1)C2c1ccc(O)c([N+](=O)[O-])c1	n	n	n	n	n	x	x	x	x
O=C(O)CN1C(=O)/C(=C\c2cc(Br)ccc2OCc2ccc(F)cc2)SC1=S	u	71µM	x	x	x	u	32µM	n	n
CC(C)[C@H](NC(=O)[C@@H](Cc1c[nH]c2ccccc12)NC(=O)[C@H](Cc1ccc(O)cc1)NC(=O)[C@@H](N)CC(=O)O)C(=O)N[C@H](Cc1c[nH]c2ccccc12)C(=O)N[C@H](Cc1c[nH]c2ccccc12)C(=O)N[C@@H](CCCCN)C(N)=O	n	n	x	n	n	x	x	x	x
CC1(OC(=O)C2CCCC2)C(=O)C=C2C=C(c3ccsc3)N(CCc3c[nH]c4ccccc34)C=C2C1=O (configuration not stated)	n	u	n[14.2 µM]	n[11.2 µM]	n[11.2 µM]	u	u	n	n
Cc1cccc(CS(=O)(=O)c2ncc(Cl)c(C(=O)NCc3ccccc3)n2)c1	n	16µM	x	n	n	4.7	7.9µM	15µM	23µM
O=C(/C=C/c1ccc(Cl)cc1)c1ccc([N+](=O)[O-])o1	n	11µM	x	x	x	1.3	1µM	7.3µM	n
CC(=O)Nc1ccc2c(c1)/C(=C/c1ccc([N+](C)(C)C)cc1)c1ccccc1-2	x	x	n[14.2 µM]	x	x	x	x	x	x
COCOc1cc(OC)ccc1C(=O)/C=C/c1ccc2c(c1)OCO2	x	x	n	n	n	x	x	x	x
CCC(=O)NC1=C(Cl)C(=O)C(NC(=O)CC)=C(Cl)C1=O	28µM	14µM	1.3µM	n	n	6.7	5µM	15µM	13µM
O=C(CSc1nnc(-c2ccco2)n1-c1ccccc1)NCc1ccco1	n	n	n	n	n	x	x	x	x
CCCOc1ccc(/C=C/C(=O)Nc2ccc([N+](=O)[O-])cc2C)cc1OC	n	n	n	n	n	x	x	x	x
COc1ccccc1-c1cc(C(=O)NCc2ccccc2)c2c(-c3ccc(C)cc3)[nH]nc2n1	n	n	x	n	n	x	x	x	x
COc1cc(/C=C2/SC(=O)NC2=O)ccc1OCc1ccccc1	n	n	x	x	x	x	x	x	x
CCOC(=O)c1nn(-c2ccc(F)cc2)c(=O)c2c(N)scc12	n	7.94µM	n	n	n	26.7	u	n	n
CC1CC=CC2C1C(=O)N(Cc1ccccc1)C2c1ccc(C(F)(F)F)cc1 (configuration not stated)	x	n	x	n	n	x	x	x	x
COc1ccc(OC)c(NC(=O)c2nc(S(=O)(=O)Cc3ccccc3)ncc2Cl)c1	u	10µM	x	x	x	12	u	8.2µM	8.2µM
C=C(C)C(=O)OCC(C)O (configuration not stated)	x	x	n	n	n	x	x	x	x
O=C1CCCC2=C1C(c1ccc(Br)cc1)c1c([nH]c(=S)[nH]c1=O)N2 (configuration not stated)	u	u	n	n	n	x	x	x	x
COc1ccc2c(c1)Cc1sc(NC(=O)c3cccc(C)c3)nc1-2	n	20µM	x	n	u	7.1	7.1µM	u	u
O=C(/C=C/c1ccc(O)c(O)c1)c1ccc(S(=O)(=O)N2CCCCCC2)cc1	n	79µM	n	u	n	24	25µM	n	n
COc1ccc(C(=O)N(Cc2ccccc2)Cc2ccc(OC)c(COc3ccc(NC(C)=O)cc3)c2)cc1	x	n	x	x	x	x	x	x	x
Cc1[nH]n(-c2ncc(-c3ccccc3)s2)c(=O)c1C(c1ccc(Cl)cc1)C(C#N)C#N (configuration not stated)	n	35µM	n	n	n	6.7	u	n	n
O=S(=O)(c1ccccc1Br)N1CCN(c2nc(-c3cccs3)nc3ccccc23)CC1	x	n	x	x	x	x	x	x	x
COc1ccccc1NS(=O)(=O)c1cc(N)ccc1N1CCOCC1	n	79µM	x	x	x	21	20µM	n	n
COc1ccc(SCC(CC(C)C)N2CCN(CCc3ccccc3)CCC2=O)cc1 (configuration not stated)	x	n	x	n	n	x	x	x	x
SMILES	GCN5L2 inh	VDR inh	GoLoco inh red	TRb-SRC2 inh	TR SRC2 fluor cs	VDR inh confirm	VDR FP fluor	VDR bla	VDR cytotox
COC(=O)[C@@H](NC(=O)N1CCc2nc(-c3ccc(OC)cc3C)c3c(c2C1)CO[C@@H](c1ccccc1)C3)C(C)C	x	x	n[14.2 µM]	n[11.2 µM]	n[11.2 µM]	x	x	x	x
O=C(O)c1ccc(S(=O)(=O)c2ccc([N+](=O)[O-])cc2[N+](=O)[O-])cc1	n	22µM	x	x	x	11	u	n	n
CC(C)C[C@H](NC(=O)[C@@H]1CCCN1C(=O)[C@H](Cc1ccccc1)NC(=O)[C@H](C)NC(=O)[C@H](CCC(=O)O)NC(=O)[C@H](C)NC(=O)[C@H](CO)NC(=O)[C@H](CCC(=O)O)NC(=O)[C@H](CC(=O)O)NC(=O)[C@H](CCC(=O)O)NC(=O)[C@H](C)NC(=O)CNC(=O)[C@H](CC(N)=O)NC(=O)[C@@H]1CCCN1C(=O)[C@H](Cc1ccc(O)cc1)NC(=O)[C@@H](NC(=O)[C@H](CCCCN)NC(=O)[C@@H](NC(=O)[C@@H]1CCCN1C(=O)[C@@H](N)CCCNC(=N)N)C(C)C)C(C)C)C(=O)N[C@@H](CCC(=O)O)C(=O)N[C@@H](Cc1ccccc1)C(=O)O	n	n	x	n	n	x	x	x	x
O=S(=O)(c1cccc(C(F)(F)F)c1)N1c2ccccc2-n2cccc2[C@H]1c1cccnc1	x	x	n[14.2 µM]	x	x	x	x	x	x
Cc1cccc(C)c1NC(=O)c1nc(S(=O)(=O)Cc2ccccc2F)ncc1Cl	x	x	x	x	x	u	4µM	6.5µM	u
NC(=O)c1sc2nc3c(c(-c4ccco4)c2c1N)CCCC3	n	n	n	n	n	x	x	x	x
Cc1nc2cccc([N+](=O)[O-])c2n1CCCN(C)C	x	x	n[14.2 µM]	x	x	x	x	x	x
CCC(=O)OCCNc1cc(Sc2nc3ccccc3s2)c2nonc2c1[N+](=O)[O-]	n	8.9µM	n	n	n	6.7	3.2µM	16µM	u
FC(F)(F)c1cc(NC(=S)N2c3ccccc3-n3cccc3[C@H]2c2cccnc2)cc(C(F)(F)F)c1	x	x	n[14.2 µM]	x	x	x	x	x	x
O=C(NCc1cccnc1)/C(=C\c1ccc(-c2ccc(Br)cc2)o1)S(=O)(=O)c1ccccc1	u	39.8µM	n	n	n	33.6	u	5.8µM	20.6µM
CCCN1C(=O)c2ccccc2NC1c1ccc(OC)c(COc2ccc([N+](=O)[O-])cc2)c1 (configuration not stated)	x	n	x	x	x	x	x	x	x
O=C(NCc1ccccn1)C1(C(F)(F)F)CC(CCCO)CCCO1 (configuration not stated)	x	n	x	n	n	x	x	x	x
O=C(Nc1nnc(-c2ccccc2)s1)C1CCCN(C(=O)c2ccoc2)C1 (configuration not stated)	x	45µM	x	x	x	16	8.9µM	u	n
COc1ccc(C2=Nn3c(nnc3-c3cc(OC)ccc3OC)SC2)c(OC)c1	x	x	x	n	n	x	x	x	x
O=C1c2cccc3c2[C@@H](CCC3)CN1[C@@H]1CN2CCC1CC2	n	n	x	x	x	x	x	x	x
O=C(NCCc1c[nH]c2ccccc12)c1ccccc1O	n	n	x	n	n	x	x	x	x
CCOC(=O)c1c(C)oc2c1c(C(c1cccnc1)N1CCOCC1)c(O)c1ccccc12 (configuration not stated)	n	u	n	n	n	16	13µM	u	u
CCOc1ccc(C(=O)/C=C/c2ccc(OC)c(OC)c2)cc1	n	n	n	n	n	x	x	x	x
Cc1ccc(NC(=O)c2sc3nc(-c4ccncc4)ccc3c2N)cc1	n	n	x	n	u	x	x	x	x
COc1cc(/C=C2\SC(=Nc3ccccc3)N(CCc3c[nH]c4ccccc34)C2=O)ccc1OC(C)C(=O)O (configuration not stated)	u	u	n	n	n	x	x	x	x
